{"source": "paper PMC7862700", "about": "“An all-to-all approach to the identification of sequence-specific readers for epigenetic DNA modifications on cytosine”", "experiment_in_all_cases": "DAPPL (digital affinity profiling via proximity ligation, sequencing); 10 mM Tris-HCl pH 7.5, 50 mM NaCl, 1 mM DTT, 4% glycerol, room temperature, 30 min; GST-TFs on glutathione beads, 16-mer random dsDNA library, 0.1% formaldehyde crosslink after washing; high values mean tight binding", "conditions_in_all_cases": "protein: recombinant; tags: N-terminal GST; dsDNA, one strand shown", "key": {"[1]": {"biological_target": "T1, FLI1 (Homo sapiens, UniProt Q01543 1-452)", "T1 sequence": "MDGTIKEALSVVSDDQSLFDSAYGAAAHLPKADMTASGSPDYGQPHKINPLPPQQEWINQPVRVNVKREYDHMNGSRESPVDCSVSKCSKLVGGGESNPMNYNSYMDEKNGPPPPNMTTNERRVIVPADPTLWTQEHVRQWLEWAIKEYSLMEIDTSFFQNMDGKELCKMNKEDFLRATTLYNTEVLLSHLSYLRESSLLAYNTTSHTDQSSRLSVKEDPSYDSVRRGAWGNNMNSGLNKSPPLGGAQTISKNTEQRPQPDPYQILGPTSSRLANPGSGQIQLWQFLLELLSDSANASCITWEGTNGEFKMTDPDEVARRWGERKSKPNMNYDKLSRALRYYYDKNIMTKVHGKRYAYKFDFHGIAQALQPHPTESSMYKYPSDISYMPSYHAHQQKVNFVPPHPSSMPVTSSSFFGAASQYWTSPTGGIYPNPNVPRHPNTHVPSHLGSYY", "outline": "(§1)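 Human transcription factors were made in yeast as GST fusions, captured on glutathione beads and barcoded with DNA. With a tag-only sample included, the pool was incubated with 200 nmole of a random double-stranded 16-mer DNA library in Tris/NaCl/DTT/glycerol buffer at room temperature for 30 min, then crosslinked with 0.1% formaldehyde after washing, ligated by proximity, amplified and sequenced. For binding signal, each hexamer's read frequency for a factor is divided by its frequency for the tag-only sample.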"}, "[2]": {"biological_target": "T2, GABPA (Homo sapiens, UniProt Q06546 1-454)", "T2 sequence": "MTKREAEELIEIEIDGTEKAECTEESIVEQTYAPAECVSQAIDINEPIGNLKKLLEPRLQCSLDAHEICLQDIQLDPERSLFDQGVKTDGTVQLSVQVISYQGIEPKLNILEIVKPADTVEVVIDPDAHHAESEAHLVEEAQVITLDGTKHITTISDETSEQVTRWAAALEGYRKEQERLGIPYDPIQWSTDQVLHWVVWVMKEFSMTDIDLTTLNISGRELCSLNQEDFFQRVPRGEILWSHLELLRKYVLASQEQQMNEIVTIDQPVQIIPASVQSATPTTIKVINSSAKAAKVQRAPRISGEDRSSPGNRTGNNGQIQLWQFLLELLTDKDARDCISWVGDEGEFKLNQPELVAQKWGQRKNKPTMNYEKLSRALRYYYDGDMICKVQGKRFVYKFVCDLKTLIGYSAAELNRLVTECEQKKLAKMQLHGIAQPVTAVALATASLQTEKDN", "outline": "as §1"}, "[3]": {"biological_target": "T3, EHF (Homo sapiens, UniProt Q9NZC4 1-300)", "T3 sequence": "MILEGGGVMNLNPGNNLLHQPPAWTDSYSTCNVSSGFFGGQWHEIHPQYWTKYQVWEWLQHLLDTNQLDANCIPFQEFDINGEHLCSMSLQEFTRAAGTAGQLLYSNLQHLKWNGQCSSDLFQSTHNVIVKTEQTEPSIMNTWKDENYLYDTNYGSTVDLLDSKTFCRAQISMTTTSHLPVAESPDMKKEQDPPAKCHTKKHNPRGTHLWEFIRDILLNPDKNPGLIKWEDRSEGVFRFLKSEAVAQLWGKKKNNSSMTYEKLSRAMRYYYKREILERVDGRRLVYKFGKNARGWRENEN", "outline": "as §1"}, "[4]": {"biological_target": "SPIB (Homo sapiens, UniProt Q01892 1-262)", "sequence (Q01892 whole entry)": "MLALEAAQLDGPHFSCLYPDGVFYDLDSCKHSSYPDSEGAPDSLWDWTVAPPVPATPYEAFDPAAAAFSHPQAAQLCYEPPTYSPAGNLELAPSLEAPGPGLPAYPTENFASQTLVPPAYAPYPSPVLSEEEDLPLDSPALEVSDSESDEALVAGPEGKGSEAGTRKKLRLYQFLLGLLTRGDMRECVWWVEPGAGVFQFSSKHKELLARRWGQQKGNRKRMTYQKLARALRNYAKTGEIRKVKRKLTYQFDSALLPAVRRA", "outline": "as §1"}, "[5]": {"biological_target": "T4, ELK3 (Homo sapiens, UniProt P41970 1-407)", "T4 sequence": "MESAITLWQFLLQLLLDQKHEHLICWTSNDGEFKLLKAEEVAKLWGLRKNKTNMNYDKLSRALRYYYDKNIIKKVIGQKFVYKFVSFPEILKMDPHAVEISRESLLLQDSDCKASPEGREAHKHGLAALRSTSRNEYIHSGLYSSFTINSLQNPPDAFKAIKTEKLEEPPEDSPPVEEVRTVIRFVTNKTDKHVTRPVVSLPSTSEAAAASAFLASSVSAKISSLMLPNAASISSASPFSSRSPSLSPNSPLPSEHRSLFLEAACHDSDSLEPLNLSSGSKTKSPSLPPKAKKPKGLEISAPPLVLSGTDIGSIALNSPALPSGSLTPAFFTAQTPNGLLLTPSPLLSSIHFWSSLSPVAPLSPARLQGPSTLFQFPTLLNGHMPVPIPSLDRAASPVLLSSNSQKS", "outline": "as §1"}, "[6]": {"biological_target": "T5, SPIC (Homo sapiens, UniProt Q8N5J4 1-248)", "T5 sequence": "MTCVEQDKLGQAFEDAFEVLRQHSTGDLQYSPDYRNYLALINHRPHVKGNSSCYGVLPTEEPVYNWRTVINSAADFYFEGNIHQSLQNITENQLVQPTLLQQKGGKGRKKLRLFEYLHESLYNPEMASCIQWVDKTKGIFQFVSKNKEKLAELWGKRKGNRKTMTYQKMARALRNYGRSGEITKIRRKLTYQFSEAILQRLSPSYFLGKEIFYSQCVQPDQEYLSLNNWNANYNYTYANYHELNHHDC", "outline": "as §1"}, "[7]": {"biological_target": "ELF4 (Homo sapiens, UniProt Q99607 1-663)", "sequence (Q99607 whole entry)": "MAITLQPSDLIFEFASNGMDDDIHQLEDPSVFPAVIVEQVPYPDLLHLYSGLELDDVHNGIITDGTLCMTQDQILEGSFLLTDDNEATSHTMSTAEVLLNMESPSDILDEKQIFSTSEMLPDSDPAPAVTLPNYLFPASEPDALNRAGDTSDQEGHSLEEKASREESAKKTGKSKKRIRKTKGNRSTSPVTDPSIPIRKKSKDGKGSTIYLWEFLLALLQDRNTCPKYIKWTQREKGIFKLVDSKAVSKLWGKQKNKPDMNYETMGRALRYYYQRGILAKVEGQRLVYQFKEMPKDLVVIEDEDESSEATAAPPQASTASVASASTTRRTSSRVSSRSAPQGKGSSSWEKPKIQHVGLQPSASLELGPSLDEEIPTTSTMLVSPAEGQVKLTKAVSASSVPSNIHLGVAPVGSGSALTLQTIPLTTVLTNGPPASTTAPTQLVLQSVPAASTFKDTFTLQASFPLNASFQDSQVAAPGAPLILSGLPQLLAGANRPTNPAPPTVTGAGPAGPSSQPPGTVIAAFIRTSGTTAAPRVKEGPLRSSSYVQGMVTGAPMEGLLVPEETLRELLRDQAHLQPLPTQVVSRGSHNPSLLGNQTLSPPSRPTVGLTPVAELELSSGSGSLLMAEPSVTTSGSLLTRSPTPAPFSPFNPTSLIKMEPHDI", "outline": "as §1"}, "[8]": {"biological_target": "T6, ELK4 (Homo sapiens, UniProt P28324-2 1-405)", "T6 sequence": "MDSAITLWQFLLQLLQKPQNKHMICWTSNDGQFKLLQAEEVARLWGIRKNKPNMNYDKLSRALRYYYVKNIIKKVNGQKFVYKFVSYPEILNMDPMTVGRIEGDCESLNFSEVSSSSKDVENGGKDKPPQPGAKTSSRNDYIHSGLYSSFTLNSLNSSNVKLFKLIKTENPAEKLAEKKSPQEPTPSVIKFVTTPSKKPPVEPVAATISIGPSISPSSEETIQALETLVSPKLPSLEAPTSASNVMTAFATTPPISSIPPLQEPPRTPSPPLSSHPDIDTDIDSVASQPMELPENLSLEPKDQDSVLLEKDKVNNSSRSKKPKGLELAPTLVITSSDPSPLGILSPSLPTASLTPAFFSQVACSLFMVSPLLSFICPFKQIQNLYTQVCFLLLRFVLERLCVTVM", "outline": "as §1"}, "[9]": {"biological_target": "T7, ERF (Homo sapiens, UniProt P50548 1-548)", "T7 sequence": "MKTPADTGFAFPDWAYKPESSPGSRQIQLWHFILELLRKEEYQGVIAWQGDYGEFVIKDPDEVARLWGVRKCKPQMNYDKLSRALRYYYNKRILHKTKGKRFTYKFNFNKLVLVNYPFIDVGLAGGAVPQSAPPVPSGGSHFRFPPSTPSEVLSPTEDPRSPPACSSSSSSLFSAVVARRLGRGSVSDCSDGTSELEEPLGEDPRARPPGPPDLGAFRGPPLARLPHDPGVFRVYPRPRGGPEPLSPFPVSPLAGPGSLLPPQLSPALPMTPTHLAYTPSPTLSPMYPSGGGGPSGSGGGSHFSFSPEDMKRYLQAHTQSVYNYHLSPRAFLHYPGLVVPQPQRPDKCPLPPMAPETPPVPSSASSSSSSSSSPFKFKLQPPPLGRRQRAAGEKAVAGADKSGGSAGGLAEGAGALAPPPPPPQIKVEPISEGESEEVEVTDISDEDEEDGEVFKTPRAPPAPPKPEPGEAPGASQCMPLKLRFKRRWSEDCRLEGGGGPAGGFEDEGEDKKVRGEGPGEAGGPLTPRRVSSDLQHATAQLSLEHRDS", "outline": "as §1"}, "[10]": {"biological_target": "T8, ETV3L (Homo sapiens, UniProt Q6ZN32 1-361)", "T8 sequence": "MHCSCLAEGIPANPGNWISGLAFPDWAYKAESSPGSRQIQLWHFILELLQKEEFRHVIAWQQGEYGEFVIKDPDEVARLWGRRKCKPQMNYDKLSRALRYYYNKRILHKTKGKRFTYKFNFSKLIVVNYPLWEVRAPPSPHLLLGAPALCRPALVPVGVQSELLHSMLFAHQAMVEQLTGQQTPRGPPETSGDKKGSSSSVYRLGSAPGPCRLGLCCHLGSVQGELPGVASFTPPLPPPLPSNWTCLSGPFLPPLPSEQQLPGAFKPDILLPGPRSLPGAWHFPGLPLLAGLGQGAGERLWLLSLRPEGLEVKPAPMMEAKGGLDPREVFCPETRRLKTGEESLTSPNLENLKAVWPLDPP", "outline": "as §1"}, "[11]": {"biological_target": "T9, ETS2 (Homo sapiens, UniProt P15036 1-469)", "T9 sequence": "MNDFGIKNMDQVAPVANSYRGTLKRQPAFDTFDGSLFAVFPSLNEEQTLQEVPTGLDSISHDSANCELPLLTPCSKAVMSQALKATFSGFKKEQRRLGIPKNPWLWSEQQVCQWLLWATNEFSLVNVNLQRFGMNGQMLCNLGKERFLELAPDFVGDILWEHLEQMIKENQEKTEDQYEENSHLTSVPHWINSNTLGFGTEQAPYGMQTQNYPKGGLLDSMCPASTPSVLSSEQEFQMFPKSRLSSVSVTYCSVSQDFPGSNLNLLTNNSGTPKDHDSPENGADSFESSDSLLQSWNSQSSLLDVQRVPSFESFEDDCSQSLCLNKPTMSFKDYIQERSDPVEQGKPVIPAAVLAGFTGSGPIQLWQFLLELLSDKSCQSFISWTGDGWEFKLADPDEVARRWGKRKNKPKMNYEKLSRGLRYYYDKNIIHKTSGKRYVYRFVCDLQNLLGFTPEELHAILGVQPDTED", "outline": "as §1"}, "[12]": {"biological_target": "T10, ETV7 (Homo sapiens, UniProt Q9Y603 1-341)", "T10 sequence": "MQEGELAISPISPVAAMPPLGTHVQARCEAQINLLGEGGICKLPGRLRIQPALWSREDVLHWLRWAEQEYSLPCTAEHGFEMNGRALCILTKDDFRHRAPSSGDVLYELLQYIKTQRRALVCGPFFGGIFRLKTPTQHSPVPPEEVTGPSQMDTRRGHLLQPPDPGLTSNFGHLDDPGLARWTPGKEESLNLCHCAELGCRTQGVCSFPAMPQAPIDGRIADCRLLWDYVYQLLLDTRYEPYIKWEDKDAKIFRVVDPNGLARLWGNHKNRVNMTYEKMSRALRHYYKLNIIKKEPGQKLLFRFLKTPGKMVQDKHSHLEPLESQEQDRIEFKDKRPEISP", "outline": "as §1"}, "[13]": {"biological_target": "ETV6 (Homo sapiens, UniProt P41212 1-452)", "sequence (P41212 whole entry)": "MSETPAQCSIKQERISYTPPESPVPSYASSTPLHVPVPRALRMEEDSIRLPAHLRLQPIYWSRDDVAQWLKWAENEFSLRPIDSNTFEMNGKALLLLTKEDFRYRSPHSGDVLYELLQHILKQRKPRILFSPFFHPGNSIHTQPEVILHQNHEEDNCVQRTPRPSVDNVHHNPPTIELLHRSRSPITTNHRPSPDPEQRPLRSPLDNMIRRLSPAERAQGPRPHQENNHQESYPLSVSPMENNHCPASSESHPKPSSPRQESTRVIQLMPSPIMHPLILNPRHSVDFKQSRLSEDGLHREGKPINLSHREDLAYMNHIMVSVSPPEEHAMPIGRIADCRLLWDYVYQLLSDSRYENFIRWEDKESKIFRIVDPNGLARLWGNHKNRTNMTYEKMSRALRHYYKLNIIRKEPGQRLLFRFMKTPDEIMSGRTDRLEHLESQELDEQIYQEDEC", "outline": "as §1"}}, "data": [{"sequence": "GGTAAC", "values": [{"measurement": "binding signal", "setting": "[1]", "value": "1.1 fold enrichment (6-mer frequency, TF over GST control)"}, {"measurement": "binding signal", "setting": "[2]", "value": "1.03 fold enrichment (6-mer frequency, TF over GST control)"}, {"measurement": "binding signal", "setting": "[3]", "value": "1.09 fold enrichment (6-mer frequency, TF over GST control)"}, {"measurement": "binding signal", "setting": "[4]", "value": "1.02 fold enrichment (6-mer frequency, TF over GST control)"}, {"measurement": "binding signal", "setting": "[5]", "value": "1 fold enrichment (6-mer frequency, TF over GST control)"}, {"measurement": "binding signal", "setting": "[6]", "value": "1.03 fold enrichment (6-mer frequency, TF over GST control)"}, {"measurement": "binding signal", "setting": "[7]", "value": "1.01 fold enrichment (6-mer frequency, TF over GST control)"}, {"measurement": "binding signal", "setting": "[8]", "value": "1.03 fold enrichment (6-mer frequency, TF over GST control)"}, {"measurement": "binding signal", "setting": "[9]", "value": "1 fold enrichment (6-mer frequency, TF over GST control)"}, {"measurement": "binding signal", "setting": "[10]", "value": "1 fold enrichment (6-mer frequency, TF over GST control)"}, {"measurement": "binding signal", "setting": "[11]", "value": "1.02 fold enrichment (6-mer frequency, TF over GST control)"}, {"measurement": "binding signal", "setting": "[12]", "value": "1.05 fold enrichment (6-mer frequency, TF over GST control)"}, {"measurement": "binding signal", "setting": "[13]", "value": "1.04 fold enrichment (6-mer frequency, TF over GST control)"}]}]}
